# Test results reported in PubChem BioAssay (EPA / NIEHS).
# A structure can be active in one record and inactive in another. Activity calls are given as the source filed them. Rule for the calls: active = hit-call score of the fitted dose curve at least 0.9, where 1 is the maximum; inactive = score below 0.9.
# Test: CCTE_Shafer_MEA_dev_inter_network_spike_interval_mean: CCTE's Neural Network Formation Assay for Mean Inter-network Spike Interval, Shafer Lab (AID 2284047);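 for AC50: potency for a decrease in mean inter-network spike interval below DMSO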
# Protocol: CCTE_Shafer_MEA_dev assay is conducted using Axion Biosystems 48 well microelectrode array (MEA) plates and Maestro recording system. Each well of the MEA plate contains a grid of 16 microelectrodes embedded in the culture surface. Electrically active cells, such as neurons, can be cultured over the electrodes, and electrical activity in these cells can be recorded extracellularly. The spontaneous firing of neurons is captured from each electrode on a microsecond timescale providing both temporally and spatially precise data. […] The CCTE_Shafer_MEA_dev assay uses primary cultures of rat cortical neurons. Recordings are made on days post-plating 5, 7, 9 and 12. As these cultures mature over time, neural networks develop functional activity and form cohesive networks in which electrical activity can be highly coordinated. CCTE_Shafer_MEA_dev_inter_network_spike_interval_mean is 1 of 19 assay components of the CCTE_Shafer_MEA_dev assay. It measures the average time interval between network spikes (temporally-clustered groups of actional potential firing across multiple electrodes) as the average time between peaks of consecutive network spikes during a recording in a microelectrode array (MEA) using Axion Biosystems Maestro 768 channel amplifier with the AxIS adaptive spike detector. To collapse across multiple recordings made on days post-plating 5, 7, 9 and 12, the trapezoidal area-under-the-curve of the component is calculated.Data from the assay component CCTE_Shafer_MEA_dev_inter_network_spike_interval_mean was analyzed into 1 assay endpoint. This assay endpoint, CCTE_Shafer_MEA_dev_inter_network_spike_interval_mean, was analyzed in the negative analysis fitting direction relative to DMSO as the negative control and baseline of activity. Using a type of functional reporter, gain or loss-of-signal activity can be used to understand electrical activity.
# On the day prior to culture, each well was coated thoroughly with 150 uL of 0.05% polyethyleneimine (PEI, Sigma Cat P3143) in 50 mM HEPES (Sigma Cat H7523) at a pH of 8. The plate was incubated at 37C for one hour. PEI was rinsed out with 500 uL of sterile water three times. Plates were stored at 4C until the day of culture. This culture was plated at a seeding density of 1.5 x 10^5 cells/well on a 48-well MEA plate, prepared as described above. Cells were administered via a 25 uL media/laminin ([…]; Sigma Cat L2020-1MG) drop directly onto the microelectrode array, as adding the cells with the laminin results in better attachment than pre-coating with laminin. After 2 hours, an additional 475 uL of cortical media was added and the cells returned to the incubator. Exposure starts at day 0 of plating and is continued over twelve days of network development until the experiment is terminated. Cells are fed with fresh medium on DIV 5 and 9, following the recordings on those days. The entire volume of media in the well is exchanged and any vehicle or compound treatment is renewed. Complete details are found in OP-NHEERL/ISTD/SBB/TJS/2015-03-r0 (available on request, email shafer.tim@epa.gov). Measurement of the electrical activity is non-invasive, and recordings can be made from the same plate over multiple different days of the culture. In cortical neurons, this allows for the measurement of extracellular action potentials over the period during which networks form in the MEA plate.
Structure (SMILES),outcome,AC50
COC(=O)N(C(=O)N1CO[C@@]2(C(=O)OC)Cc3cc(Cl)ccc3C2=N1)c1ccc(OC(F)(F)F)cc1,inactive,–
CC1(C)C(C(=O)OC(C#N)c2cccc(Oc3ccccc3)c2)C1(C)C (configuration not stated),–,2560 nM (active)
CCCN(CC)CC1COC2(CCC(C(C)(C)C)CC2)O1 (configuration not stated),–,257 nM (active)
CC1(C)C(C=C(Cl)Cl)C1C(=O)OC(C#N)c1cccc(Oc2ccccc2)c1 (configuration not stated),inactive,–
CS(=O)(=O)c1cc(C(F)(F)F)ccc1C(=O)c1cnoc1C1CC1,inactive,–
CCN(CC)c1nc(C)cc(OP(=S)(OC)OC)n1,inactive,–
N#CN=C1SCCN1Cc1ccc(Cl)nc1,inactive,–
O=C(Nc1ccccc1-c1ccc(Cl)cc1)c1cccnc1Cl,inactive,10 nM (active)
COP(=S)(OC)Oc1ccc([N+](=O)[O-])c(C)c1,inactive,–
CNC(=O)Oc1cccc2ccccc12,inactive,–
CC(C)(C)C(=O)C(Oc1ccc(Cl)cc1)n1cncn1 (configuration not stated),inactive,–
Cc1c(COC(=O)[C@@H]2[C@H](/C=C(\Cl)C(F)(F)F)C2(C)C)cccc1-c1ccccc1,inactive,2300 nM (active)
C=C(C)CN(CC)c1c([N+](=O)[O-])cc(C(F)(F)F)cc1[N+](=O)[O-],inactive,–
CCSC(=O)N1CCCCCC1,inactive,–
CCOC(=O)C(C)OC(=O)c1cc(Oc2ccc(C(F)(F)F)cc2Cl)ccc1[N+](=O)[O-] (configuration not stated),inactive,–
COP(=O)(OC)O/C(C)=C/C(=O)N(C)C,inactive,–
CCNC(=O)NC(=O)C(C#N)=NOC,inactive,–
CN/C(=N\[N+](=O)[O-])NCc1cnc(Cl)s1,inactive,–
CC(C)=CC1C(C(=O)OCc2coc(Cc3ccccc3)c2)C1(C)C (configuration not stated),inactive,–
CCOP(=O)(OCC)Oc1nc(Cl)c(Cl)cc1Cl,inactive,–
CS(=O)(=O)c1ccc(C(=O)C2C(=O)CCCC2=O)c([N+](=O)[O-])c1,inactive,–
CO/N=C(/C1=NOCCO1)c1ccccc1Oc1ncnc(Oc2ccccc2Cl)c1F,inactive,520 nM (active)
O=C1C2CC=CCC2C(=O)N1SC(Cl)(Cl)Cl (configuration not stated),inactive,–
COP(=S)(OC)SCn1nnc2ccccc2c1=O,inactive,–
